The structures appear in SMILES notation. Values joined by “and” are separate entries in the source; they are usually repeats but may differ in a detail not shown here. Equal values may be shown once. Records with an inconclusive call do not appear. A call without a number means that no potency is given here. Where a structure was tested more than once in an assay, its records may differ in their call. Active and inactive are the calls of the source. The call rests on the fitted dose curve; in most records, active means well fitted cell-killing curve with a large enough effect in the repeat runs; inconclusive means weak or mixed curves, or effect the other way; inactive means flat fitted curve, though single readings scatter.
Potency means the concentration at half of the fitted maximal effect.

The experiment can be described thus: qHTS assay to identify small molecule agonists of the estrogen receptor beta (ER-beta) signaling pathway - cell viability counter screen (AID 1259380). Further: nearly all actives have a fitted effect of over 30% in size. The conditions noted are these: ER-beta-bla HEK293T viability, CellTiter-Glo luminescence, 16 h; series mostly up to 92.4 µM. The source says:
National Center for Advancing Translational Sciences [NCATS]
NIH Chemical Genomics Center [NCGC]
U.S. Environmental Protection Agency [EPA]
National Institutes of Environmental Health Sciences [NIEHS]
National Toxicology Program [NTP]
U.S. Food and Drug Administration [FDA]
Estrogen receptor (ER), a nuclear hormone receptor, plays an important role in development, metabolic homeostasis and reproduction. Two subtypes of ER, ER-alpha and ER-beta, have similar expression patterns with some uniqueness in both types. Endocrine disrupting chemicals (EDCs) and their interactions with steroid hormone receptors like ER causes disruption of normal endocrine function. To identify the compounds that activate ER signaling, an ER beta-UAS-bla GripTite cell line (Life Technologies, Madison, WI, USA) containing a beta-lactamase reporter gene under the control of an UAS response element was used to screen Tox21 10K compound library. The cytotoxicity of the Tox21 compound library against the ER-beta-bla cell line was tested in parallel by measuring the cell viability using CellTiter-Glo assay in the same wells.
Tox21 Assay Protocol Summary:
ER-beta-UAS-bla HEK293T cells were dispensed at 2,000 cells/5 uL of assay medium containing 2% charcoal stripped FBS per well into black wall/clear-bottom 1536-well plates using a Multidrop Combi (ThermoFisher Scientific, Waltham, MA) dispenser. After the assay plates were incubated at a 37C and 5% CO2 for 6 hr, 23 nL of compounds dissolved in DMSO, positive controls or DMSO only was transferred to the assay plate by a Pintool station (Kalypsys, San Diego, CA). The plates were incubated at 37C and 5% CO2 for 16 hr. Then 1 uL of LiveBLAzerTM B/G FRET substrate was added using a BioRAPTR FRD (Flying Reagent Dispenser, Aurora Discovery, San Diego, CA) and then the plates were incubated at room temperature for 2 hours, and fluorescence intensity was measured by an Envision plate reader (PerkinElmer, Shelton, CT). For cell viability readout that measures cytotoxicity, 4 uL/well of CellTiter-Glo reagent was added into the assay plates using a FRD. After 30 min incubation at room temperature, the luminescence intensity in the plates was measured using a ViewLux (PerkinElmer) plate reader.
In general terms: In qHTS, concentration-response curves come from the screen itself.
For the compound `CC1=C(C)S(=O)(=O)CCS1(=O)=O`, the Potency result is “inactive”.
Take `CN(C)CCCN`: the Potency entry was “inactive”.
Next, `CN(C)CCOCCN(C)C`: “inactive”; `CC(=O)OCC(=O)[C@@]12N=C(C)O[C@@H]1C[C@H]1[C@@H]3CCC4=CC(=O)C=C[C@]4(C)[C@H]3[C@@H](O)C[C@@]12C`: “inactive”.
Next, `CC1CCC(C(C)C)C(O)C1` (stereo not given): “inactive”; `c1ccc2c(c1)ccc1ccccc12`: “inactive”; `O=c1[nH]nnc2ccccc12`: “inactive”.
Next, `Oc1cccc2ccccc12`: “inactive”; `CCCCCC/C(C=O)=C\c1ccccc1`: “inactive”; `CCC(O)OC(O)CC` (stereo not given): “inactive”.
Consider `C=C(C)C(=O)OCCOCCOCCOC(=O)C(=C)C`, for which the Potency result is “inactive”.
`COS(C)(=O)=O`: the Potency entry was “inactive”.
Consider `CCCCC(CC)CO` (stereo not given), for which the Potency result is “inactive”.
As to `C#CCN(C)Cc1ccccc1`, the Potency result is “inactive”.
Next, `C=CCNC(N)=S`: “inactive”.
Take `Cc1ccc2oc(=O)ccc2c1`: the Potency result was “inactive”.
Next, `O=C1CCC(N2C(=O)c3ccccc3C2=O)C(=O)N1` (stereo not given): “inactive”; `O=C(O)c1ccccc1C(c1ccc(O)cc1)c1ccc(O)cc1`: “inactive”.
For `COCCCOc1ccnc(CS(=O)c2nc3ccccc3[nH]2)c1C` (stereo not given) the value was “inactive”; for `CN(C)CCC(c1ccccc1)c1ccccn1` (stereo not given), “inactive”.
With `CCCSc1ccc2nc(NC(=O)OC)[nH]c2c1`, the Potency entry was “inactive”.
Next, `CC1CCC2CC1C2(C)C` (stereo not given): “inactive”; `CC(=O)CC(=O)Nc1ccccc1C`: “inactive”.
Next, `C=C(C)C(=O)Nc1ccc(Cl)c(Cl)c1`: 55 µM (active) and 54.3 µM (active); `O=C(Oc1ccccc1)c1ccccc1`: “inactive”; `CC1=CCC2CC1C2(C)C` (stereo not given): “inactive”.
For `CCCCCCCCCCCCCCO` the value was “inactive”.
Regarding `O=C(O)c1ccc2c(c1)C(=O)OC2=O`, the Potency result was “inactive”.
For `C=C(C)C(=O)O[C@H]1C[C@@H]2CC[C@@]1(C)C2(C)C` the value was 4.3 µM (active) and inactive; for `Cc1cnc(C(=O)NCCc2ccc(S(=O)(=O)NC(=O)NC3CCCCC3)cc2)cn1`, “inactive”; for `CCCCOC(=O)COc1ccc(Cl)cc1Cl`, “inactive”.
For `CCCCC(CC)COC(=O)C(C#N)=C(c1ccccc1)c1ccccc1` (stereo not given) the value was “inactive”.
Next, `CC(=O)CC(=O)Nc1ccccc1`: “inactive”.
Consider `CCc1cccc(C)c1N`, for which the Potency entry was “inactive”.
For `O=[N+]([O-])c1ccc(/C=C/c2ccc([N+](=O)[O-])cc2S(=O)(=O)O)c(S(=O)(=O)O)c1` the value was “inactive”.
Next, `CCC(O)OCCCOC` (stereo not given): “inactive”; `COc1ccc2cc([C@H](C)C(=O)O)ccc2c1`: “inactive”.
Next, `Cc1ccc(S(N)(=O)=O)cc1`: “inactive”; `Cc1cccnc1`: “inactive”.
In the case of `CCCCCCCCCCCCS`, the Potency entry is “inactive”.

The record behind these values is PubChem BioAssay (Tox21).
